Rows were chosen to be rich in hits. Some 7.4% of all compounds tested hit in one or more screens of this group.
ELG1 genotox: genotoxicity induction in ELG1-luciferase HEK293T cells; HEK293T ELG1-luciferase reporter, luminescence, 16 h; Potency, µM (titrated, usually from 46 µM), for inactives: at the highest dose activity change, positive = activation, actives largely listed as activators; hit rate 1.3% among 330,000; AID 504466; note: % of control where 0% means no effect; nearly all actives have a fitted effect of over 60% in size
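After overnight (16 hr) compound treatment at 37 °C, ELG1-luciferase HEK293T cells were lysed with ONE-Glo; luminescence quantified 30 min later at room temperature.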
NPC1 promoter act: NPC1 promoter activation. Huh7 NPC1 promoter luciferase reporter, 24 h. hit rate 2.4% among 320,000. Potency, µM (doses to about 9.22 µM), inactives show at the top dose activation, hits mostly activators; note: % of control where 0% means no effect; nearly all actives have a fitted effect of over 60% in size
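Compounds in DMSO were transferred onto Huh7 NPC1-luciferase reporter cells pre-incubated 2 h; after 24 h at 37 °C, Amplite reagent was dispensed and luminescence recorded 10 min later.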
SMN2 splice up: SMN2 splice variant enhancement; HEK293 SMN2-luciferase splicing reporter, luminescence, 30-36 h; Potency, µM (titrated, usually from 46.1 µM), for the others: at the top dose activity change, positive = activation, hits mostly activators; hit rate 2.8% among 210,000; AID 1458; note: % of control where 0% means no effect; nearly all actives have a fitted effect of over 55% in size
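HEK293 cells carry an SMN2 […]–luciferase reporter in which exon 7 inclusion puts luciferase in frame. Cells were plated 10-12 h before compound addition, then incubated 30-36 h at 37C. ONE-Glo luminescence was read; sodium butyrate at 4.5 mM final served as control.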
Luc counter: Kinase-Glo luciferase inhibition (counter-screen); Kinase-Glo luciferase, ATP luminescence, 8 min; Potency, µM (doses to about 38.3 µM), for inactives: at the top dose activity change, negative = inhibition, most hits filed as inhibitors; hit rate 0.28% among 200,000; note: % is set by controls: 0 for no effect and ±100 for the full control effect; nearly all actives have a fitted effect of over 60% in size
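Luminescence was the read-out, taken after 8-minute incubation at ambient temperature. Luciferase turned over luciferin with 10 uM ATP in imidazole pH 7.2 buffer containing KCl, MgCl2, Tween 20 and BSA.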
Rab9 promoter act: activators of Rab9 promoter; Huh7 Rab9 promoter-luciferase reporter, luminescence, 24 h; Potency, µM (doses to about 9.22 µM), inactives show at the highest dose activation, negative = inhibition, most hits filed as activators; hit rate 2.8% among 320,000; note: % of control where 0% means no effect; nearly all actives have a fitted effect of over 60% in size
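Luciferase signal after 10 min detection reagent at ambient indicates Rab9 promoter upregulation; stably transfected Huh7 cells were treated 24 h with compound in DMSO at 37 °C, 5% CO2.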
FLuc counter: inhibits or activates purified firefly luciferase, miR-21 counter-screen; P08659; hit rate 6.9% among 360,000; purified FLuc, Km substrates, luminescence inhibition; AID 588342; Potency, µM (titrated, usually from 57.5 µM), for inactives: top-dose activity change, negative = inhibition, actives largely listed as inhibitors;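 note: plate controls were vehicle for no effect and reference inhibitor for full effect; nearly all actives have a fitted effect of over 55% in size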
Target sequence (P08659 whole entry, looked up): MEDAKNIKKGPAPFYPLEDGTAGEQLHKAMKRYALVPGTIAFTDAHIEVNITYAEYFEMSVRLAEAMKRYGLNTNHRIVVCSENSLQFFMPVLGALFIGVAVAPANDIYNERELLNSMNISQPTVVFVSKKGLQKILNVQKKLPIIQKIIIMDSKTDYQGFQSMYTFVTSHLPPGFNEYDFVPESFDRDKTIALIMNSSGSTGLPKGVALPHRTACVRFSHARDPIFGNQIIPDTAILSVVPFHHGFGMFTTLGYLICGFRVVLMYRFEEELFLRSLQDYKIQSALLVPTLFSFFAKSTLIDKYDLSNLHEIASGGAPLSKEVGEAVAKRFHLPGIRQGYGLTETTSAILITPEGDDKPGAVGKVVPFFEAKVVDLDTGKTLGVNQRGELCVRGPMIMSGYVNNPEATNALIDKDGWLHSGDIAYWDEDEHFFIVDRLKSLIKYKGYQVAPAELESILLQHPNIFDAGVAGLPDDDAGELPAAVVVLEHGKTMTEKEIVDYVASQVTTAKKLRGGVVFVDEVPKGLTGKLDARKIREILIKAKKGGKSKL
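Biochemical qHTS of compounds, final roughly 60 µM downward over six points, against 10 nM purified firefly luciferase using Km concentrations of substrates (10 uM D-luciferin, 10 uM ATP) in Tris acetate pH 7.5 buffer; luminescence output.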
* = called active by the depositor; ? = inconclusive; / = no result given; [ ] = dose if it differs, or a comment. Calls come from the whole dose curve; as a rule, active = well fitted curve in the direction sought with a large enough effect; inconclusive = small, poorly fitted or top-dose-only effect, or another doubt; inactive = no such curve, though single readings can be large; an effect the other way counts as inactive or inconclusive. Potency is the fitted concentration of half-maximal effect.

SMILES	ELG1 genotox	NPC1 promoter act	SMN2 splice up	Luc counter	Rab9 promoter act	FLuc counter
COc1ccc(C(=O)N(Cc2ccc(C(C)C)cc2)C2CCS(=O)(=O)C2)cc1 (stereo not drawn)	/	/	-10.9%	/	/	-4.5%
Clc1ccccc1Cn1nnc(-c2ccccc2)n1	?	26.7%	?	1.5%	?	21.3µM*
Cc1cc(/C=C2\SC(=S)N(C)C2=O)c(C)n1-c1cccc(O)c1	?	?	/	/	15.0%	1.07µM*
CCn1cc(C(=O)N2CCN(c3cc(Cl)ccc3C)CC2)c(=O)c2cc(S(=O)(=O)N3CCOCC3)ccc21	/	/	-8.0%	/	/	-12.0%
O=C(Nc1cccc(Cl)c1)NC1CCCCC1	8.3%	?	28.9%	-5.8%	?	?
O=C(COc1ccccc1F)OCC(=O)N1CCc2ccccc21	-0.7%	2.3%	/	/	?	?
N#C/C(=C/c1cccnc1)c1ccccc1	4.2%	4.5%	/	/	2.9%	-16.2%
CC(=O)NCCC1CCCCN1C(=O)c1cc(COc2cc(C)ccc2C)on1 (stereo not drawn)	16.4µM*	3.55µM*	/	/	2.24µM*	16.9µM*
Cc1ccc(/C=C2/NC(=O)N(Cc3ccccc3F)C2=O)s1	5.9%	-3.8%	/	/	-7.0%	7.5%
CC(C)CNC(=S)Nc1ccc(Oc2ccccc2)cc1	-2.1%	0.4%	/	/	2.0%	-6.2%
Cc1ccc([N+](=O)[O-])cc1S(=O)(=O)Nc1ccc(C(=O)N2CCN(C(=O)c3ccco3)CC2)cc1	-0.3%	-1.6%	/	/	-0.5%	/
Cc1cccc(OC(=O)c2cc(-c3ccc4c(c3)OCCO4)on2)c1	/	/	/	/	/	4.78µM*
CC1Cc2ccccc2N1C(=O)COc1ccc2c(c1)OCO2 (stereo not drawn)	?	3.16µM*	?	-0.5%	?	16.9µM*
COc1cccc2cc(C(=O)NCc3ccccc3)c(=N)oc12	13.8%	-3.6%	/	/	2.6%	10.7µM*
CCOC(=O)c1sc(N)c(C(=O)Nc2ccccc2)c1C	17.1%	21.8%	/	2.0%	2.82µM*	?
CCOC(=O)c1nn(-c2ccc3ccccc3c2)cc1O	14.6µM*	?	13.3%	0.4%	23.2%	8.49µM*
O=C(Nc1nc(-c2nc3ccccc3s2)cs1)C1COc2ccccc2O1 (stereo not drawn)	1.1%	20.1%	25.1µM*	-4.3%	28.1%	19µM*
CCCCn1c(N)c(N(CC(C)C)C(=O)C2CCN(S(=O)(=O)c3ccc(C)c(C)c3)CC2)c(=O)[nH]c1=O	-3.5%	-8.9%	/	/	-0.2%	2.8%
O=c1[nH]c(/C=C/c2ccccc2[N+](=O)[O-])nc2ccccc12	8.0%	?	14.7%	-1.5%	?	4.1%
Cc1cc(Cl)ccc1OCC(=O)NC1CCCC1	?	-0.9%	-76.3%	0.8%	1.6%	?
CC(C)c1ccc(-c2cc(C(=O)N3N=C(C(F)F)CC3(O)C(F)F)c3ccccc3n2)cc1 (stereo not drawn)	?	?	?	-3.4%	?	1.51µM*
Cc1cc(C(=O)N/N=C/c2c[nH]c3ccccc23)c(C)o1	11.0%	1.2%	-2.6%	2.3%	-0.3%	19µM*
CSc1nc2ccc(NC(=O)c3ccc(=O)n(C)n3)cc2s1	22.1%	28.3%	-17.1%	-19.9%	?	16.9µM*
CC(=O)c1c(C)[nH]c(C(=O)NCCc2ccccc2)c1C	?	2.51µM*	11.2µM*	-5.0%	1.26µM*	10.7µM*
Cc1ccc(S(=O)(=O)Nc2ccc(F)cc2)cc1C(=O)N1CCOCC1	1.1%	/	/	/	/	/
SMILES	ELG1 genotox	NPC1 promoter act	SMN2 splice up	Luc counter	Rab9 promoter act	FLuc counter
Cc1ccsc1/C=N/n1c(COc2ccccc2)n[nH]c1=S	-1.8%	0.7%	-10.8%	3.2%	-2.3%	3.7%
CC1CCN(S(=O)(=O)c2ccc3ncn(CC(=O)Nc4ccccc4C(F)(F)F)c(=O)c3c2)CC1	/	/	5.9%	/	/	-0.8%
Cc1ccccc1NC(=O)c1ccc2c(c1)OCCO2	?	?	?	-5.2%	?	1.2%[2.3 µM]
COc1ccc(/C=N/Nc2cc(C)nc(N)n2)cc1	17.4%	11.4%	?	-6.3%	7.2%	19µM*
O=C(N/N=C/c1ccc(N2CCOCC2)cc1)c1ccc(NS(=O)(=O)c2cccs2)cc1	-0.8%	1.2%	-3.3%	2.4%	0.4%	7.57µM*
COc1ccc(Cl)cc1NC(=O)C1CC(c2ccccc2O)=NO1 (stereo not drawn)	0.0%	10.5%	/	/	-3.8%	0.3%
O=C(COC(=O)/C=C/C(=O)OCC(=O)Nc1ccccc1F)Nc1ccccc1F	1.8%	-1.4%	/	/	1.3%	2.2%
COc1ccccc1NC(=O)Nc1ccc(C(N)=O)cc1	14.2%	18.2%	?	-5.5%	?	?
CC(=O)Nc1ccccc1C(=O)C(=O)Nc1ccc(F)c(Cl)c1	?	3.98µM*	/	/	3.16µM*	3.1%
Nc1ccc(-c2cnc(-c3ccc(N)cc3)nc2)cc1	?	1.12µM*	3.55µM*	1.4%	1.58µM*	3.38µM*
O=C(c1cc(-c2cccnc2)nc2ccc(Br)cc12)N1CCN(c2ncccn2)CC1	-9.6%	-0.6%	-15.6%	1.2%	3.0%	21.3µM*
COc1cccc(N2CC(NC(=O)c3cccc(OC)c3OC)CC2=O)c1 (stereo not drawn)	/	/	/	/	/	-4.1%
COc1cccc(/C=N/NC(=O)c2ccc(=O)n(C)c2)c1OC	4.4%	2.2%	7.3%	-2.2%	2.5%	-3.4%
CNc1ccc(/C=C/C(=O)c2ccc3c(c2)OCCO3)cc1[N+](=O)[O-]	?	1.8%	-8.0%	0.3%	-7.4%	6.01µM*
Cc1nc2ccc(S(=O)(=O)N(C)CC(=O)Nc3ccc(Br)c(C)c3)cc2s1	/	/	10.9%	/	/	-17.8%
CCN(CC)S(=O)(=O)c1ccc(N2CCOCC2)c(NC(=O)c2ccc(F)cc2)c1	-8.5%	-1.9%	8.8%	0.9%	-1.4%	-0.2%
COc1cc(OC)cc(-c2nc(-c3ccccc3OC)no2)c1	8.4%	9.1%	14.1%	-3.1%	20.8%	-14.8%
COc1cccc(/C=N/NC(=O)c2cc3c(OC)c(OC)ccc3[nH]2)c1OC	3.5%	-16.1%	?	-0.5%	-11.5%	10.7µM*
COC(=O)c1ccc(CSc2nc3sc(C(=O)O)c(C)c3c(=O)[nH]2)cc1	1.5%	-0.1%	-7.9%	-0.3%	-0.1%	?
Cn1c(/N=C/c2ccccc2[N+](=O)[O-])nc2ccccc21	-3.2%	-0.9%	/	/	3.6%	1.69µM*
CC(=O)c1ccc(NC(=O)c2sc3nc(C)c(C)c(C)c3c2N)cc1	3.66µM*	0.562µM*	/	/	0.794µM*	0.477µM*
Clc1ccc(-c2cccs2)nn1	15.7%	-1.3%	6.3%	2.3%	28.5%	0.6%
CCCCOc1ccc(C(=O)Nc2cc(C)c(OCC(=O)N3CCOCC3)c(C)c2)cc1	-5.9%	14.0%	-68.2%	5.7%	0.5%	2.13µM*
